Source: PubChem
Rows were chosen to be rich in hits. Some 7.9% of all compounds tested hit in one or more screens of this group.
LASV entry inh – Lassa virus entry inhibition. Lassa virus pseudotype entry inhibition, cell reporter. AID 540256. 300,000 compounds, 1.2% hits. Potency, µM (doses to about 37.9 µM), for the others: at the highest dose activity change, negative = inhibition, usual class: inhibitors; calls by dose curve; tested in HEK293 cells; note: potency is the fitted concentration of half-maximal effect; nearly all actives have a fitted effect of over 50% in size
HCMV inh – human cytomegalovirus inhibition | activity change, negative = inhibition, % at 57.5 µM | HFF cells, HCMV-luciferase reporter, 72 h; hits give low values | 410,000 compounds, 4.5% hits; in the data active = activity change below about -60%; inconclusive = no clear call, values can overlap the other calls; inactive = above about -39%
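Inhibition of viral replication was scored as loss of reporter luminescence in HFFs infected with HCMV-luciferase (MOI 1 PFU/cell) for 72 h; compounds tested at 2 doses, normalized to buffer and Salinomycin controls.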
HCV inhibitor – inhibitors of hepatitis C virus infection | 340,000 compounds, 3.4% hits | Huh7.5.1 HCVcc-Cre infection, luciferase reporter, 44 h | AID 651820 | Potency, µM (titrated, usually from 41.8 µM), for inactives: at the highest dose activity change, negative = inhibition, usual class: inhibitors; active = well fitted inhibition curve with a large enough effect; inconclusive = small, poorly fitted or top-dose-only effect, or another doubt; inactive = no such curve, though single readings can be large or run the other way; note: potency is the fitted concentration of half-maximal effect
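Compounds are dispensed onto cells plated 4 h earlier at 1,000 per well, with HCVcc-Cre virus (about 0.5 moi) added next. Following 44 h of culture, luminescent signal is measured for 15 sec after 15 min with substrate at room temperature.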
MARV entry inh – inhibitors of Marburg virus binding or cell entry | Potency, µM (top dose mostly 37.8 µM), inactives show top-dose activity change, negative = inhibition, hits mostly inhibitors | 300,000 compounds, 1.8% hits | Marburg virus pseudotyped entry inhibition, cell reporter; calls by dose curve; tested in HEK293 cells; note: potency is the fitted concentration of half-maximal effect
FMDV inh – blocks foot and mouth disease virus | AID 1159524 | 410,000 compounds, 1.2% hits | FMDV antiviral cell-based qHTS | Potency, µM (titrated, usually from 57.9 µM), inactives show at the top dose activity change, negative = inhibition, hits mostly inhibitors; calls by dose curve; tested in HEK293T cells; note: read-out not given here; potency is the fitted concentration of half-maximal effect; nearly all actives have a fitted effect of over 45% in size
* marks the source's active call; other numbers are inactive results; ? = inconclusive; . = no result given; [ ] = dose if it differs, or a comment. % is set by controls: 0 for no effect and ±100 for the full control effect.

SMILES	LASV entry inh	HCMV inh	HCV inhibitor	MARV entry inh	FMDV inh
Cn1nnnc1SCC(=O)NC1CCCCC1	5.7%	-21.7	12.9%	?	23.0%
CCOC(=O)N1CCC(n2c(=S)[nH]c3cc(OCC)c(OCC)cc3c2=O)CC1	-12.0%	-76.7*	-28.9%	?	-9.3%
Cc1cccc(CNCCn2cc(C(=O)Nc3ccccc3)nn2)c1	.	.	.	.	10.0%
CCCCCNC(=O)c1cc(S(=O)(=O)N2CCCCC2)ccc1F	1.7%	-104.7*	-0.7%	5.3%	1.1%
CCOC(=O)c1c(NC(=O)C[n+]2ccc(Cc3ccccc3)cc2)sc(C)c1C	-21.4%[46.1 µM]	-37.9	1.26µM*	?	-26.5%
COC(=O)c1[nH]c2ccc(C)cc2c1NC(=O)CN1CCc2cc(OC)c(OC)cc2C1	-22.9%	-10.5	10µM*	?	?
COc1ccccc1CCn1cnc(C)c1CC(C)C	.	-17.5	.	.	-22.2%
O=C(NCCc1ccccc1)c1ccc2c(c1)N(Cc1ccc(F)cc1)C(=O)CS2	-22.4%[46.1 µM]	-1.8	.	.	?
COc1ccccc1N1CCN(S(=O)(=O)c2ccc(-c3cc(C(F)(F)F)on3)s2)CC1	0.1%[46.1 µM]	-38.1	.	.	0.891µM*
CC1(C)CC(NC(=O)c2ccc(Cl)c(S(=O)(=O)N(Cc3ccccc3)c3ccccc3)c2)CC(C)(C)N1	-42.9%	-37.4	?	8.91µM*	-28.2%
COc1ccc(/C=N/NC(=O)c2cccnc2)cc1	.	-22.3	8.4%	.	39.1%
CCCCc1ccc(-n2nc3ccc(NC(=O)c4cc5ccccc5o4)cc3n2)cc1	1.3%[46.1 µM]	-81.6*	.	.	25.1µM*
Cc1ccc(N2CCN(C(=O)NCc3noc4ccc(C)cc34)CC2)c(C)c1	-6.5%[46.1 µM]	-12.1	.	.	-13.8%
COc1ccc(/C=C/c2c(-c3ccc(OC)cc3)sc3cc(OC)c(OC)cc23)cc1	.	-9.9	2.51µM*	.	-29.8%
O=C1C=C(O)C[C@H](c2cccs2)C1	.	.	.	20.6%	.
COc1ccc2c(c1)CC[C@@H]1[C@@H]2CC[C@]2(C)[C@@H](NCCCCCCN3C(=O)C=CC3=O)CC[C@@H]12	.	.	.	.	-8.5%
CCN(CC)CCN(C(=O)c1ccco1)c1nc2c(C)cccc2s1	-1.7%[46.1 µM]	30.2	.	.	18.5%
N#Cc1ccsc1NC(=O)c1ccc(Cl)c([N+](=O)[O-])c1	.	-27.4	-3.3%	.	-12.6%
COc1ccc(CCNC(=O)CCSc2nc(-c3ccco3)cc(C(F)(F)F)n2)cc1OC	-16.5%	-32.5	5.62µM*	?	-27.8%
CC(=O)OC1C(O)C(C)OC(OC2C(OC(=O)C3CCC4C(C3)OC3(CC(OC(=O)/C=C/c5ccccc5)C(C)CO3)C43CO3)OC(C)C(O)C2OC(C)=O)C1O (stereo not given)	?	-97.8*	?	?	?
COc1cc(/C=C2\SC(=O)NC2=O)ccc1Oc1ccc([N+](=O)[O-])cn1	-0.6%	-60.2*	6.3%	6.7%[46.1 µM]	-17.8%
COc1ccc(CCNC(=O)C(NS(=O)(=O)c2cccc3nsnc23)C(C)C)cc1OC (stereo not given)	.	-7.6	-2.1%	.	10µM*
COC(=O)c1cc(Br)c(=O)n(CCN2CCCCC2)c1	-1.2%	15.7	-2.1%	0.0%	6.3%
Cc1nc(N2CCCC2)c2ccsc2n1	4.2%	-27.9	14.1µM*	17.2%	-17.8%
CCOC(=O)c1cnc2ccc(C)cc2c1Sc1ccccc1	15.4%	?	?	28.1%	13.4%
SMILES	LASV entry inh	HCMV inh	HCV inhibitor	MARV entry inh	FMDV inh
CCOc1ccc(/C=C2/Sc3ccc(C(=O)NCC4CCCO4)cc3N(C)C2=O)cc1OC (stereo not given)	.	4.5	?	.	?
COc1cc(=O)n2c(c1C(=O)N(C)Cc1ccsc1)CCN(Cc1c(C)nc3sccn13)CC2	.	.	.	.	-8.8%
CCN1C(C(=O)c2ccccc2)=C(OC(=O)c2ccc(OC)cc2)c2ccccc2S1(=O)=O	-19.9%[46.1 µM]	-68.1*	.	1.5%[46.1 µM]	-6.3%
CCOc1ccc2[nH]c3c(N4CCC5(CC4)OCCO5)ncnc3c2c1	?	-21.3	?	?	-27.1%
COc1ccc(/C=C/C(=O)N2CCC(C(N)=O)CC2)cc1S(=O)(=O)N1CCOCC1	?	-3.8	19.7%	-2.4%	22.0%
CCc1ccc(CNC(=O)c2ccc(Cn3c(=O)c4cccn4c4cccnc43)cc2)cc1	5.3%[46.1 µM]	1.9	.	.	-23.1%
COc1ccc(NC(=O)/C=C/c2cccc(C(F)(F)F)c2)cn1	?	-31.5	11.2µM*	?	?
COC(=O)c1cnc(Oc2ccc(NC(=O)NC(=O)c3c(OC)cccc3OC)cc2)cc1C(F)(F)F	?	-97.9*	-24.3%	1.58µM*	-27.1%
O=C(Nc1ccc(S(=O)(=O)N2CCCC2)cc1)C1CCCN1C(=O)c1cccs1 (stereo not given)	-3.5%	-100.6*	3.5%	-0.4%[46.1 µM]	-6.2%
CC(=O)c1ccc(OCCCC(=O)Nc2ccc(Cl)c(S(=O)(=O)N3CCOCC3)c2)cc1	.	-79.3*	2.51µM*	.	15.8µM*
CCOC(=O)c1c(NC(=O)CSc2nccn2C)sc(C(=O)NC)c1C	14.0%	22.1	10µM*	13.2%[46.1 µM]	-7.5%
CCCCCCc1cc2cc(/C(N)=N/NC(=O)c3ccncc3)c(=O)oc2cc1O	.	10.0	?	.	-21.4%
COc1ccc(-c2cc(C(F)(F)F)n3nc(C(=O)NCCCN4CCOCC4)cc3n2)cc1	-5.6%	-21.3	11.2µM*	12.3%[46.1 µM]	-21.3%
N=c1ccn2c(n1)O[C@H]1[C@@H](CO)[C@H](O)O[C@H]12	.	-98.0*	?	.	-20.2%
Cc1c(Cl)cccc1-n1nc(C)c2c(C(=O)NCc3ccccc3)cc(C3CC3)nc21	9.5%[46.1 µM]	-5.1	.	.	-2.5%
NC(=S)N=Nc1c(O)n(Cc2ccccc2)c2ccccc12	-9.2%	?	?	-16.5%	-15.1%
O=c1c(-c2ccccc2)nc2cnc(N3CCNCC3)nc2n1Cc1cccs1	.	.	.	.	-12.0%
CCn1cnc2cc(NCc3ccccc3Cl)ccc21	5.4%	-38.7	-22.6%	21.3%	26.1%
COc1cc(C(=O)Nc2ccc3c(c2)CCN3C(C)=O)cc(OC)c1OC	?	-74.3*	-29.0%	?	9.9%
COc1ccc(NC(=O)CCc2nc(C3=CCN(Cc4cccc(Cl)c4)CC3)no2)c(OC)c1	17.9%[46.1 µM]	-8.9	.	.	?
O=C(Nc1ccc(Cl)c(S(=O)(=O)N2CCOCC2)c1)c1ccccn1	-16.5%[46.1 µM]	-16.7	-29.0%	?	-19.1%
CC(=O)c1ccc(NC(=O)c2cc3c(=O)oc4ccc(C)cc4c3s2)cc1	1.3%[46.1 µM]	-93.0*	.	4.3%[46.1 µM]	0.7%
O=C(COC(=O)c1ccccc1[N+](=O)[O-])c1ccc(C2CCCCC2)cc1	-29.8%	?	-29.9%	?	11.2µM*
CCOC(=O)N1CCC(NC(=O)c2cc(C(=O)NC3CCCC3)ccc2CO)CC1	.	25.4	4.7%	-3.8%	0.0%
Cc1sc(NC(=O)COc2cccc(-n3cnnn3)c2)c(C#N)c1C	-7.6%	-61.9*	-23.1%	?	2.6%
SMILES	LASV entry inh	HCMV inh	HCV inhibitor	MARV entry inh	FMDV inh
Cc1cc(C)c(NC(=O)CCS(=O)(=O)c2cc3c(cc2Cl)NC(=O)CO3)c(C)c1	-0.8%[46.1 µM]	9.0	.	.	-26.4%
c1ccc(COc2ccccc2CNC23CC4CC(CC(C4)C2)C3)cc1	?	-97.2*	?	?	-11.8%
CCOC(=O)NC(=S)Nc1cccc(C)n1	.	-62.5*	.	.	-7.4%
Cc1ccc(C(C)NC(=O)/C(C#N)=C\c2c(C)[nH]c3ccccc23)cc1 (stereo not given)	-10.8%	-60.5*	-10.5%	?	-9.8%
CC1(C)CC(NC(=O)C2=C(C(=O)NC3CC(C)(C)NC(C)(C)C3)CCCC2)CC(C)(C)N1	.	.	.	-17.0%	.
COC(=O)C1CCCCN1C(=O)c1cc(COc2cccc3cnccc23)on1 (stereo not given)	.	-92.0*	.	.	.
